Here are results for five compounds from PubChem BioAssay.

Test [1] in a line: yeast TOR pathway RPL19A-GFP modulators, primary screen, cell-based, S. cerevisiae, multiplex flow cytometry (AID 1862; in the data active = percent of DMSO control GFP below about 86%;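 also: lower values mimic rapamycin by blocking the RPL19A rise seen in DMSO cells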). As to conditions: S. cerevisiae RPL19A-GFP strain, flow cytometry fluorescence, 3 h; at 10 µM; stronger effect = lower value.
A short description of test [2]: modulators of MEP2-GFP levels in yeast, primary screen, S. cerevisiae, multiplex flow cytometry (AID 1867;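 active = GFP response, as percent of the DMSO control, above the screen-wide mean plus 3 SD, about 139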;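 also: median GFP channel fluorescence of barcode-gated MEP2-GFP cells measured by flow cytometry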). As to conditions: S. cerevisiae MEP2-GFP strain, 3 h, at 10 µM, stronger effect = higher value, 100% means same as DMSO wells.
The nature of test [3]: modulators of CIT2-GFP expression in yeast, primary screen, S. cerevisiae, GFP fusion, multiplex flow cytometry (AID 1870;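 active = percent response above a set limit, the screen-wide mean plus 3 SD, cut at about 130% in these data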;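 also: barcoded CIT2-GFP strain pooled with four other GFP strains with rapamycin as positive control; median GFP fluorescence per well over plate mean of DMSO wells so 100% = DMSO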). The following applies: 3 h, at 10 µM, stronger effect = higher value.
Test [4] is described as follows: modulators of LAP4-GFP expression in yeast, primary screen, S. cerevisiae, multiplex flow cytometry (AID 1873;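 active = GFP signal, as percent of the solvent control, above the screen mean plus 3 SD, about 149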). The following applies: 3 h, at 10 µM, stronger effect = higher value.
Test [5] is described as follows: modulators of AGP1-GFP expression in yeast TOR pathway, primary screen, cell-based, multiplex flow cytometry, S. cerevisiae (AID 1887;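 active = GFP signal above the screen-wide mean plus 3 SD, that is over about 124.5% of the solvent control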;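 also: AGP1-GFP fusion strain of S. cerevisiae within a five-strain barcoded multiplex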). The following applies: 3 h, at 10 µM, stronger effect = higher value.
A short description of test [6]: inhibitors of CD8+ T cell-vesicle binding, pilot screen, LFA-1/ICAM-1 modulator project, MLPCN validation set, flow cytometry (AID 2523;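 active = response below a set limit, under 55% cells CD8-positive and vesicle-bound, and CD8 cells' 90th-percentile brightness under 279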;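 as to vesicle binding response: mean PE anti-B7-1 fluorescence of CD8+ cells relative to row control; 100% = QL9-loaded vesicles with DMSO vehicle in the same plate row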). The following applies: 2C mouse CD8+ T cells, at 7 µM, stronger effect = lower value; double positive events: measured here: CD8+/vesicle+ event percentage.
The target in test [7] is Integrin beta-1 (Homo sapiens) + Integrin alpha-4 (Homo sapiens) (UniProt P13612+P05556). Briefly: inhibition of HUTS-21 binding to VLA-4, pilot screen, VLA-4 allosteric modulator project, U937 cells, HUTS-21 mAb, flow cytometry, validation set (AID 2674;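 active = inhibition above 50%, about 3 SD of the validation set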;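 also: antibody binding induced by the VLA-4 ligand LDV present at three times its Kd; 0% = LDV ligand with antibody and no compound and 100% = antibody without LDV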). As to conditions: HUTS-21 LIBS mAb binding, at 6.7 µM, stronger effect = higher value, binding induced by LDV ligand.
Sequence of Integrin beta-1 (Homo sapiens) + Integrin alpha-4 (Homo sapiens) (P05556 whole entry, looked up): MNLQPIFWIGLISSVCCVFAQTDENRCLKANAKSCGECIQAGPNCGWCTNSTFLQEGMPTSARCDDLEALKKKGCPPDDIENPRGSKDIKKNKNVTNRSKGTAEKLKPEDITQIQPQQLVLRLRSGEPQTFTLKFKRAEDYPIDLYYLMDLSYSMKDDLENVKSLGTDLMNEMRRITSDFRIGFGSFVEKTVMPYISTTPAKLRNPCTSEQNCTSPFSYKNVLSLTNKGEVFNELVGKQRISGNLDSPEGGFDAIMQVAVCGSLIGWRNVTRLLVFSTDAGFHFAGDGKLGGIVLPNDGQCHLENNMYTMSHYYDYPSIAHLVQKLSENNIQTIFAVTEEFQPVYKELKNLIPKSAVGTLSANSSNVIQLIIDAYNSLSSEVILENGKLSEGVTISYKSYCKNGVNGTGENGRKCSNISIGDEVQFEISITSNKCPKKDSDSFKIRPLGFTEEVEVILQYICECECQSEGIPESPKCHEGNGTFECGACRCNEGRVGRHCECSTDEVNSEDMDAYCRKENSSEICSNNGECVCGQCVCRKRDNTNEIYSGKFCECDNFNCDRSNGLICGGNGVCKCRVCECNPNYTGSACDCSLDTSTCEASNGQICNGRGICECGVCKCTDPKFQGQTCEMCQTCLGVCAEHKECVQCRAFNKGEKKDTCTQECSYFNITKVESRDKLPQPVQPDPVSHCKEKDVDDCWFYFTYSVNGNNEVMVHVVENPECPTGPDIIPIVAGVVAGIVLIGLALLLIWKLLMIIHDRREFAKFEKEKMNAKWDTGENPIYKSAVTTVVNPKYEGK
Sequence of Integrin beta-1 (Homo sapiens) + Integrin alpha-4 (Homo sapiens) (P13612 whole entry, looked up): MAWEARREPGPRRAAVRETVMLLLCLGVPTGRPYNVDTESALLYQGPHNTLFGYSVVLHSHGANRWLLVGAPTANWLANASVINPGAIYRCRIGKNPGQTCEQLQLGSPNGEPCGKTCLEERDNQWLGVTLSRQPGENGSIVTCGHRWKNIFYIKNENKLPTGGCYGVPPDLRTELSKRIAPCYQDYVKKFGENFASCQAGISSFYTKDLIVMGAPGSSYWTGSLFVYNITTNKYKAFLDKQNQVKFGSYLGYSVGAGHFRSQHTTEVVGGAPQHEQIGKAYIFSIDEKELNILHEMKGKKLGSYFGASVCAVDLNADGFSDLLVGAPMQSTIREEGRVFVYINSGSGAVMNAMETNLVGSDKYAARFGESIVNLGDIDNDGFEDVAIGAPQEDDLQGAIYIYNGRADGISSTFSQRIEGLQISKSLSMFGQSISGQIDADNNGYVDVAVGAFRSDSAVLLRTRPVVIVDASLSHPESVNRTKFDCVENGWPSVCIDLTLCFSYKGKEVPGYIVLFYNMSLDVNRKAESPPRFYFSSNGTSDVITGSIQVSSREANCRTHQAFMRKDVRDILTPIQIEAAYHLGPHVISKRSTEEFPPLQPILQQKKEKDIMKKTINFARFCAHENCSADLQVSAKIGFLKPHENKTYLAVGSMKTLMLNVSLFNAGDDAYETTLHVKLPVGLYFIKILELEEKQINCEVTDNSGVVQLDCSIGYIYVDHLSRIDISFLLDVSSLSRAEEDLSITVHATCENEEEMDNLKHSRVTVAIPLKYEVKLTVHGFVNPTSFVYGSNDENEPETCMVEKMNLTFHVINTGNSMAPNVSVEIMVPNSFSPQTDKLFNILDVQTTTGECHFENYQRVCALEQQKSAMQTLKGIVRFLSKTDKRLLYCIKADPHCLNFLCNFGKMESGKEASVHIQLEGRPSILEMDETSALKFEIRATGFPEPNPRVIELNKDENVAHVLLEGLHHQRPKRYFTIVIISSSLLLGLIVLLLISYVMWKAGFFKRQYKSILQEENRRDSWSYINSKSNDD
Test [8] can be described thus: superoxide lowering in aged yeast cells, pilot screen, validation compound set (AID 2706;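 active = superoxide response below 65% of plate, a cut near 3 SD across the whole screen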;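 also: yeast exposed to compound for one week at 30 degrees C before staining; 100% = mean of all compound wells on the same plate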). The following applies: S. cerevisiae aging, superoxide DHE fluorescence; at 10 µM; stronger effect = lower value.
Test [9] addresses Beta-adrenergic receptor kinase 1 (Homo sapiens) (UniProt P25098). The experiment in a line: GRK2 binders displacing RNA aptamer, biochemical, validation, human GRK2, bead flow cytometry (AID 488806). As to conditions: bead-bound GRK2, FAM-aptamer displacement, at 10 µM, stronger effect = higher value.
For test [10], the target named is Beta-2 adrenergic receptor (Homo sapiens) (UniProt P07550). The experiment in a line: beta2AR agonists driving receptor internalization, pilot screen, cell-based, FAP fluorogen, flow cytometry, validation set (AID 504459;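 active = percent response above 42, roughly 3 SD of non-fluorescent test compounds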;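 also: agonist-driven loss of surface beta2AR via internalization measured by FAP dye flow cytometry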). The following applies: Am2.2-beta2AR cells, FAP surface receptor flow cytometry; at 10 µM; stronger effect = higher value.
Sequence of Beta-2 adrenergic receptor (Homo sapiens) (P07550 whole entry, looked up): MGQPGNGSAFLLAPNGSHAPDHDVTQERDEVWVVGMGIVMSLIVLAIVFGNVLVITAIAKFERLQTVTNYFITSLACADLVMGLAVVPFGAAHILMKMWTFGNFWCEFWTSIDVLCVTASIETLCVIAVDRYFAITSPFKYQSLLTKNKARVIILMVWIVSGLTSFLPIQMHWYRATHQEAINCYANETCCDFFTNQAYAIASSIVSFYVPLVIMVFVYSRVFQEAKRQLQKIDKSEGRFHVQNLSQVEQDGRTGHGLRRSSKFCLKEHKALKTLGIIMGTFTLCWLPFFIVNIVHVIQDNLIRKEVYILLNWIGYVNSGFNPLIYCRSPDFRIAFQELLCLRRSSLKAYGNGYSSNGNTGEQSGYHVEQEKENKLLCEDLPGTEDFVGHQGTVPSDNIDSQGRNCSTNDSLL
For test [11], the target named is AP-2 complex subunit beta (Homo sapiens) (UniProt P63010). Briefly: inhibitors of arrestin peptide binding to AP2, pilot screen, biochemical, validation set, GST-AP2 beads, flow cytometry (AID 504541;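 active = inhibition above 54%, about 3 SD of non-fluorescent compounds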;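 also: AP2 carries R879A mutation and is captured from E. coli lysate; bead-bound FITC arrestin peptide fluorescence measuring arrestin peptide binding to AP2; 0% = DMSO wells and 100% = excess unlabeled arrestin peptide control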). The following applies: FITC arrestin peptide, at 10 µM, stronger effect = higher value, AP2 beta2 appendage fragment, R879A mutant.
Sequence of AP-2 complex subunit beta (Homo sapiens) (P63010 whole entry, looked up, the tested form may be a part, one chain of several): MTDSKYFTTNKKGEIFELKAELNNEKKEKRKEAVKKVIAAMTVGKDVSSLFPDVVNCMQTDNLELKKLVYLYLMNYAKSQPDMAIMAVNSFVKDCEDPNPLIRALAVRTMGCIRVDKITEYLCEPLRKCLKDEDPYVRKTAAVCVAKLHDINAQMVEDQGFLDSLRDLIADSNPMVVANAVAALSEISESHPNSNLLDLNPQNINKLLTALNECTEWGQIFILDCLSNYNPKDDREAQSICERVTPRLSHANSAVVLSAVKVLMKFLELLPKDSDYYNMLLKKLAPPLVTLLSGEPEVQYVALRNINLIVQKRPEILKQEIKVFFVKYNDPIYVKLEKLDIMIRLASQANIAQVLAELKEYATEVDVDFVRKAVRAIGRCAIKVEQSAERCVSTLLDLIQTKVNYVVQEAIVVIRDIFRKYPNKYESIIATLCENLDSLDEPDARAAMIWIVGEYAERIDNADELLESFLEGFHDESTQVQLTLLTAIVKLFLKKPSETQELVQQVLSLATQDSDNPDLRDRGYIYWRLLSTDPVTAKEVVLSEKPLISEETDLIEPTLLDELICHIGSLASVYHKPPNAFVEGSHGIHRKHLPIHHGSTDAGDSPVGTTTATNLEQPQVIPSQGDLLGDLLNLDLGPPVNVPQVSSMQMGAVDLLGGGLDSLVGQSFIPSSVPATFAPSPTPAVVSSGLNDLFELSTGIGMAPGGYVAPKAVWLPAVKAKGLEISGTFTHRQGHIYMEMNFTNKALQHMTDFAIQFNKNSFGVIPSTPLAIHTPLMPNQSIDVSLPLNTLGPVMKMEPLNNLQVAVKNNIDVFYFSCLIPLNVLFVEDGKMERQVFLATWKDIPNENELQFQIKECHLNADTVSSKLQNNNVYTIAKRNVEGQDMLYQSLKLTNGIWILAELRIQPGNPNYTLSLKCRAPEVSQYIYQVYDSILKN
Test [12] is described as follows: yeast V-ATPase proton transport modulators, S. cerevisiae, pHLuorin, HTS validation (AID 504600; in the data active = response above about 15%;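 also: plate controls were DMSO for no effect and reference compound for full effect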). As to conditions: S. cerevisiae pHLuorin cytosolic pH, at 10 µM, stronger effect = higher value.
Test [13] concerns anti-desmoglein-3 scFv antibody binding to human DSG3. The experiment in a line: inhibitors of anti-DSG3 scFv binding to DSG3, pilot screen, biochemical, validation compound set, bead-based, flow cytometry (AID 588368;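 active = binding below the plate cutoff, the plate median minus 3 SD, with a reading above zero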;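 also: signal is the median channel fluorescence of bead-bound GFP antibody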). As to conditions: Protein G beads, DSG3-Fc, scFv-GFP binding, at 10 µM, stronger effect = lower value.
Test [14] can be described thus: inhibitors of fungal efflux pumps CDR1, CDR2, MDR1, pilot screen, validation compound set, multiplex, phenotypic (AID 588506;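 active = efflux inhibition above 0.42, the validation set average plus 4 SD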;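 also: Nile Red retained in cells so higher fluorescence means more efflux inhibition; 0 = negative control wells and 1 = enniatin B 25 µM full block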). The following applies: S. cerevisiae pump-expressing triplex, Nile Red efflux flow cytometry; at 10 µM; stronger effect = higher value; the pumps come from Candida albicans.
For test [15], the target named is ATP-binding cassette sub-family B member 6 (Homo sapiens) (UniProt Q9NP58). Briefly: ABCB6 transporter inhibitors, pilot screen, K562-ABCB6 cells, flow cytometry, validation set (AID 588550;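 active = inhibition above the screen-wide mean plus 3 SD, about 51%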;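 also: 0% = DMSO wells and 100% = benzethonium chloride 70 µM positive control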). As to conditions: K562-ABCB6 porphyrin accumulation, 1 h, at 10 µM, stronger effect = higher value.
Sequence of ATP-binding cassette sub-family B member 6 (Homo sapiens) (Q9NP58 whole entry, looked up): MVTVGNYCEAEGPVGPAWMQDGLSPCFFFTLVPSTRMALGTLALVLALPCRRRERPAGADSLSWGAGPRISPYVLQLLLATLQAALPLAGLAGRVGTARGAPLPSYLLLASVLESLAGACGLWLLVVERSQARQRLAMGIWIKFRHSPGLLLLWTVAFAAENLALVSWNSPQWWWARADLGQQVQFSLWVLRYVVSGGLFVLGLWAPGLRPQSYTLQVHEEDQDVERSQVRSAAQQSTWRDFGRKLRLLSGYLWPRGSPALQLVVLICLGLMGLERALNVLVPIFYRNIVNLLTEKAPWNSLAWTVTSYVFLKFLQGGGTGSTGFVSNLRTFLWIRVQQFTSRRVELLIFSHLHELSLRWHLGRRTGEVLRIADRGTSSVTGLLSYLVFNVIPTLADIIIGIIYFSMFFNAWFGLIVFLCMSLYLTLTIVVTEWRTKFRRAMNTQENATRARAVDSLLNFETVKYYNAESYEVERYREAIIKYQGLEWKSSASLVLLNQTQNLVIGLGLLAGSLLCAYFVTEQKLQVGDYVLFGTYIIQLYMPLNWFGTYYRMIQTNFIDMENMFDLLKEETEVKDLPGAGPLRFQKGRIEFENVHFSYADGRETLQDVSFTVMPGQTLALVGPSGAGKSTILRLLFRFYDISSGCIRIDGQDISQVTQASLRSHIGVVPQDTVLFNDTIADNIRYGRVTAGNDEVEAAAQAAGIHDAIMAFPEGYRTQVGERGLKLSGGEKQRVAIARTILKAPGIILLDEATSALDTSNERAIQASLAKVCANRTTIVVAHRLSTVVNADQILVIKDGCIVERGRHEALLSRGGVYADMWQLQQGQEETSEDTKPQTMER
Test [16] can be described thus: promoters of myeloid differentiation in arrested cells, primary screen, cell-based, GFP/MAC1 double positive, flow cytometry, validation set (AID 588685;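 active = differentiation response of at least 50%, scaled between solvent and reference control, from cells with both markers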;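 also: compound exposure lasts four days before antibody staining and flow analysis; 0% = DMSO wells and 100% = 5 µM fulvestrant positive control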). As to conditions: ER-HoxA9 marrow cells, stronger effect = higher value, normalized: vehicle 0, fulvestrant 100.

Inconclusive results are not listed. The source made the active and inactive calls.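 The calls were made as follows, unless noted: active = aptamer binding inhibition above 30%, about 3 SD of noise from non-fluorescent compounds; inactive = inhibition at or below 30%.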

Sequence of Beta-adrenergic receptor kinase 1 (Homo sapiens) (P25098 whole entry, looked up): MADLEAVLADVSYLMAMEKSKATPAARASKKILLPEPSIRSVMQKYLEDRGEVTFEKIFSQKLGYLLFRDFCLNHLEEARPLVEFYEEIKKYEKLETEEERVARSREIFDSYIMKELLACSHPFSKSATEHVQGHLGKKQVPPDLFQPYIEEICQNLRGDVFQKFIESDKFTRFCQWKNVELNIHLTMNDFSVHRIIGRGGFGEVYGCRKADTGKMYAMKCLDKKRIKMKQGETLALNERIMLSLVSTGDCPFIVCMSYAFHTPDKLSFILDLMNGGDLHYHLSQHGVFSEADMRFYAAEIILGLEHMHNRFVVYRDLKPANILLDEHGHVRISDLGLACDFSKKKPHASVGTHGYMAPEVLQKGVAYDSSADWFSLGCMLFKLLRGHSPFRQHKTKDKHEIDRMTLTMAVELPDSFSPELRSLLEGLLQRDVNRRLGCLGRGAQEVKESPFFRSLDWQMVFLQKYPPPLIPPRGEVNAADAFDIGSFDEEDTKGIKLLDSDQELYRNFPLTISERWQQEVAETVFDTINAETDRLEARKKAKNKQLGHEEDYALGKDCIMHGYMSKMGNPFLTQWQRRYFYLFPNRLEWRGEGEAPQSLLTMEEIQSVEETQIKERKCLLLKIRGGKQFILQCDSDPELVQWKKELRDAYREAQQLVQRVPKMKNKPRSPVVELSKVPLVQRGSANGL

With `O=C(OCCN1CCOCC1)c1cccs1`, the percent of DMSO control GFP in [1] was 104% (inactive). For the same compound, the GFP response vs DMSO in [2] is 98.3% (inactive); in test [4] it was 94.7% (inactive). Besides, the percent response of DMSO control in test [3] is 113% (inactive). In addition, the GFP response, % of DMSO in test [5] is 103% (inactive). In [6], the double positive events was determined as 64.9%. Further, the vesicle binding response in test [6] is 260% (inactive). In addition, the figures for the inhibition in test [7], in [11] and in test [15] were -3.57% (inactive), -4.4% (inactive) and 1% (inactive), respectively. Further, the superoxide response (% of plate) in [8] is 88.9% (inactive). In [9], the aptamer binding inhibition is 2% (inactive). In addition, the response in [10] is -11.6% (inactive); in test [12], 0.26% (inactive). Besides, the binding (% of control) in test [13] was 91.9% (inactive). Also, in test [14], the efflux inhibition (fraction of control) is 0.02 (inactive). Further, the differentiation response in [16] was 0.24% (inactive).
Turning to `CC1=C/C(=N\N=C2\NC(=O)C(CC(=O)Nc3ccccc3F)S2)CC(C)(C)C1` (stereo not given), in test [1], the percent of DMSO control GFP is 94.2% (inactive). The GFP response vs DMSO in test [2] is 125% (inactive); in test [4], 83.1% (inactive). Besides, the percent response of DMSO control in test [3] was 86% (inactive). For the same compound, the GFP response, % of DMSO in test [5] was 95.2% (inactive). In test [6], this compound had a double positive events of 58%. Besides, the vesicle binding response in test [6] was 104% (inactive). Further, the inhibition in [7] was 12.3% (inactive); in test [11] it was -7.65% (inactive); in test [15] it was 11% (inactive). In addition, the superoxide response (% of plate) in test [8] is 96.1% (inactive). For the same compound, the aptamer binding inhibition in test [9] was 8% (inactive). Further, the results for the response in [10] and in test [12] were -1.66% (inactive) and 1.96% (inactive), respectively. Besides, in test [13], the binding (% of control) is 102% (inactive). In addition, the efflux inhibition (fraction of control) in test [14] was -0.2 (inactive). Also, the differentiation response in test [16] is 4.09% (inactive).
Regarding `Brc1c(NC2=NCCN2)ccc2nccnc12`, the percent of DMSO control GFP in test [1] was 95% (inactive). The results for the GFP response vs DMSO in test [2] and in test [4] were 105% (inactive) and 119% (inactive), respectively. In addition, in test [3], the percent response of DMSO control is 93.9% (inactive). In addition, in [5], the GFP response, % of DMSO was 103% (inactive). The compound further registered a double positive events in test [6] of 56.2%. Moreover, in [6], the vesicle binding response is 191% (inactive). Further, the figures for the inhibition in test [7], in [11] and in test [15] were 6.4% (inactive), 10.1% (inactive) and 1% (inactive), respectively. Also, the superoxide response (% of plate) in test [8] was 95.4% (inactive). In addition, the aptamer binding inhibition in test [9] is 3% (inactive). Further, the response in test [10] was -8.4% (inactive); in test [12], 0.44% (inactive). Besides, the binding (% of control) in test [13] is 102% (inactive). Besides, the efflux inhibition (fraction of control) in test [14] was -0.24 (inactive). Also, the differentiation response in test [16] was -12% (inactive).
Turning to `C(=C\c1ccc2ccccc2n1)/c1ccccc1`, in test [1], the percent of DMSO control GFP is 102% (inactive). Also, the results for the GFP response vs DMSO in test [2] and in [4] were 96.3% (inactive) and 97.4% (inactive), respectively. Further, in test [3], the percent response of DMSO control is 98.6% (inactive). In [5], the GFP response, % of DMSO was 93.2% (inactive). In [6], this compound showed a double positive events of 63.3%. Also, the vesicle binding response in test [6] was 306% (inactive). For the same compound, the figures for the inhibition in test [7], in test [11] and in test [15] were -27.7% (inactive), -3.54% (inactive) and 114% (active), respectively. In addition, in test [8], the superoxide response (% of plate) is 94.9% (inactive). For the same compound, in test [9], the aptamer binding inhibition was 3% (inactive). Further, the response is 5.82% (inactive) in test [10] and 0.75% (inactive) in test [12]. Moreover, in [13], the binding (% of control) is 105% (inactive). In test [14], the efflux inhibition (fraction of control) is -0.31 (inactive). The differentiation response in [16] was -8.8% (inactive).
As for `CCOc1ccc(NC2OC(C)C(O)C(O)C2O)c([N+](=O)[O-])c1` (stereo not given), the percent of DMSO control GFP in test [1] is 101% (inactive). Also, the results for the GFP response vs DMSO in test [2] and in test [4] were 104% (inactive) and 95.3% (inactive), respectively. Also, the percent response of DMSO control in [3] is 97.8% (inactive). The GFP response, % of DMSO in test [5] is 102% (inactive). In test [6], this compound came in with a double positive events of 62.7%. The vesicle binding response in test [6] is 4580% (inactive). The inhibition was -4.6% (inactive) in [7], -9.73% (inactive) in test [11] and -10% (inactive) in [15]. Besides, the superoxide response (% of plate) in test [8] was 102% (inactive). Also, the aptamer binding inhibition in test [9] was 2% (inactive). Moreover, the response was 5.64% (inactive) in [10] and 2.76% (inactive) in [12]. Besides, the binding (% of control) in test [13] was 94.8% (inactive). The efflux inhibition (fraction of control) in test [14] is -0.01 (inactive). For the same compound, the differentiation response in test [16] was -2.69% (inactive).
